Drawing on PubChem BioAssay AID1527 (The Scripps Research Institute Molecular Screening Center, 2009), this text covers inhibition for 15 molecules.

Out of some 290,000 compounds screened, about 2,600 (0.9%) were called active.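 The calls were made as follows: active = inhibition above the mean of all tested compounds plus 3 SD, cutoff set per screening run (cut at about 7.5% in these data); inactive = the rest.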 Many of the other results were omitted from the sample, so actives are more common in it than they were.

By inhibition is commonly meant the drop in the measured response relative to a control, in per cent.

The subject of the assay is VIM-2 metallo-beta-lactamase (Pseudomonas aeruginosa). The assay can be described thus: inhibition of VIM-2 nitrocefin hydrolysis – biochemical, epi-absorbance readout, Pseudomonas aeruginosa enzyme, primary screen (AID 1527).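 Also: red hydrolysis product quenches plate fluorescence so inhibitors raise well fluorescence; 0% = enzyme with DMSO and 100% = DMSO without enzyme.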 Particulars: purified VIM-2, nitrocefin hydrolysis, epi-absorbance fluorescence; at 5.6 µM; hits give high values.
Take `Cc1cc2ccccn2c1C(C[N+](=O)[O-])c1c(F)cccc1Cl` (stereo not given): the inhibition was 0.92% (inactive).
With `O=C(Cc1ccccc1[N+](=O)[O-])N1CCN(Cc2ccc3c(c2)OCO3)CC1`, the inhibition is 1.82% (inactive).
For `CC(=O)c1c(C)n(C(C)C)c2ccc(O)cc12` the value was -2.19% (inactive); for `CCOC(=O)C1(CCc2ccccc2)CCN(Cc2ccco2)CC1`, -1.92% (inactive).
Regarding `COC(=O)COc1cc(C)cc2oc(=O)c3c(c12)CCCC3`, the inhibition was 8.38% (active).
Consider `CNC(=O)O/N=C(\N)Cc1csc2ccc(Cl)cc12`, for which the inhibition was -0.28% (inactive).
For `Cc1cc(OCc2cc(C(=O)O)oc2C)c2c3c(c(=O)oc2c1)CCCC3` the value was 56.6% (active); for `Fc1ccc(N2CCN(Cc3ccc4c(c3)OCO4)CC2)cc1`, -2.76% (inactive); for `Cc1cc(=O)oc2c(C)c(OCC(=O)N3CCN(Cc4ccc5c(c4)OCO5)CC3)ccc12`, 41.5% (active).
For `CCN1CCN(C(=O)Cc2coc3cc(C)cc(C)c23)CC1` the value was -5.4% (inactive); for `COc1ccc(-n2c(-c3ccccc3)nc3ccccc3c2=O)cc1`, -3.17% (inactive); for `COCCNC(=O)CN1C2CCC1CC(O)(c1cccnc1)C2` (stereo not given), -2.88% (inactive).
The same measure for `O=C(N/N=C/c1c(O)n(C2CC2)c(=S)[nH]c1=O)c1ccccc1Cl`: -1.56% (inactive).
With `COc1cc2nc(N3CCN(C(=O)[C@@H]4CCCO4)CC3)nc(N)c2cc1OC`, the inhibition is -2.29% (inactive).
With `CN(C)CC1CCCCC1OC(=O)c1ccc(Cl)c(Cl)c1` (stereo not given), the inhibition was 0.42% (inactive).
